# Test results published in PubChem BioAssay (NCI).
# Where “and” joins values, the source holds several entries; their conditions need not be identical. Identical values can stand only once. This is part of a sample that, as a whole, favours compounds with a hit. Of some 83,000 tested, about 20% had one in any assay.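 A percent growth of 40 corresponds to 60% growth inhibition; 0 means no net growth; -100 means all cells died. Active threshold: below 10.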 Values without a mark were called inactive. Calls of active or inactive are those of the source.
# Test system: MDA-MB-468 breast
# Experiment: NCI-60 one-dose screen, 48 h (100 = growth as untreated, 0 = no growth, -100 = all killed)
# Settings: 10 µM unless noted
row,SMILES,growth
1,Cc1nc(Nc2ccc(NC(=S)Nc3ccccc3)cc2)c2ccccc2n1,109%
2,Nc1ncc(-c2ccc3ncnc(N4CCc5cc(F)c(F)cc54)c3c2)cn1,4.19% (active)
3,O=c1oc2ccc(Br)cc2c(=O)n1-c1ccc(F)cc1F,-2.96% (active)
4,CCCCCCCCCCCCCCCCCCNCc1ccc(Cl)cc1,-71.9% (active)
5,O=C(O)c1cn(C2CC2)c2cc(N3CCN(C(=O)/C=C/c4ccc(Cl)cc4)CC3)c(F)cc2c1=O,75.5%
6,CC(C)(C)c1cc(-n2c(-c3ccc(Cl)cc3)nc3cc(C(=O)Nc4ccc(Cl)cc4)ccc32)n[nH]1,51.7%
7,S=c1cnc2ccccc2[nH]1,108%
8,O=C(Nc1cccc(Cl)c1)Nc1nc2cc([N+](=O)[O-])ccc2o1,53.4%
9,c1ccc(C(NC2CC3CCC2C3)c2ccccc2)cc1 (stereo not given),96.8%
10,CS(=O)(=O)c1nccc(-c2c(-c3ccc(F)c(OCCc4ccc(F)cc4)c3)nc3sccn23)n1,-52.2% (active)
11,O=S(=O)(Oc1ccc(-c2cn3ccsc3n2)cc1)c1cccc(C(F)(F)F)c1,92.9%
12,Clc1ccc(N2N=C(c3cccc(Nc4ccncc4)c3)CC2c2ccc3c(c2)OCO3)cc1 (stereo not given),62.1%
13,Oc1ccc(Cl)cc1Sc1cc(Cl)ccc1O,22%
14,O=C(CN1CCCCC1)Nc1ccc2oc(=O)ccc2c1,107%
15,COc1cccc(N=CNc2cccc(OC)c2)c1,107%
16,COc1ccc(/C=C2\N=C(Nc3ccccc3)N(NC(=O)c3ccccn3)C2=O)cc1,97.2%
17,CNS(=O)(=O)Nc1nccc(Cc2c(C)c3ccc(Oc4ncccn4)cc3oc2=O)c1F,62.9%
18,Clc1ccc(/C=N/Nc2nc3ccccc3s2)c(Cl)c1,89.3%
19,CN(C)CCS(=O)(=O)Nc1cc(-c2ccc3ncc(C#N)c(Nc4ccc(F)c(Cl)c4)c3c2)cnc1Cl,-77.8% (active)
20,CCCc1nc(C(C)(C)O)c(C(=O)O)n1Cc1ccc(-c2ccccc2-c2nn[nH]n2)cc1,112%

row,SMILES,growth
1,COc1ccccc1Cn1cc2c(c1)-c1oncc1CC2,6.66% (active)
2,CC1(C)CC[C@]2(CO)CC[C@]3(C)[C@H](CC[C@@H]4[C@@]5(C)CCCNC(C)(C)[C@@H]5CC[C@]43C)[C@H]2[C@H]1O,71.3%
3,O=C(Nc1ccc(-n2cc(-c3ccncc3)c(-c3ccc(Cl)c(O)c3)n2)cc1)c1ccc(Cl)c(Cl)c1,54.2%
4,COC(=O)[C@H](Cc1cnc[nH]1)NC(=O)[C@@H](NC(=O)Nc1cc(C(F)(F)F)cc(C(F)(F)F)c1)C(C)C,-60.9% [100 µM] (active)
5,CCOC(=O)N/N=C/c1ccc(OC)c(OC)c1,97.6%
6,OCCN1CCN(CC/C=C2\c3ccccc3Sc3ccc(Cl)cc32)CC1,-97.1% (active)
7,COc1cc(NCCCCCNC(C)C)c2ncccc2c1,87.6% and 39.1%
8,CN(C)c1ccc(/C=N/Nc2nc(N/N=C/c3ccc(N(C)C)cc3)nc(N3CCOCC3)n2)cc1,97.8%
9,CC1=C2[C@@H](CC1)[C@]1(C)O[C@@](C3CCCCC3)(C[C@H]1OC(=O)CO)[C@H]2OC(=O)/C=C/c1ccccc1,87.6%
10,Nc1c(C(=O)Nc2c(Cl)cccc2Cl)sc2nc3c(cc12)C(=O)CCC3,-3.83% (active)
11,O=S(=O)(NCCCNc1nccc(-c2c(-c3cccc(F)c3)nc3occn23)n1)c1ccc(F)cc1,26.7%
12,CNC(=O)c1cc(Oc2ccc3nc(NC(=O)c4ccc(CN5CCN(C)CC5)c(C(F)(F)F)c4)sc3c2)ccn1,52.1%
13,CCNC(=O)Nc1nc2ccc(Oc3ccnc(C(=O)NC)c3)cc2s1,50.8%
14,C=CC[C@]1(O)CC[C@H]2[C@@H]3CCc4cc(O)ccc4[C@H]3CC[C@@]21C,87.4%
15,Cn1c2ccc(Br)cc2c2c3c(c4c5ccccc5[nH]c4c21)C(=O)N(O)C3=O,-52.5% (active)
16,CCC(C)[C@H](NC(=O)NC(=O)NC(=O)CI)C(=O)OC (stereo not given in full),86.4%
17,COc1ccc(Cn2cc3c(c2-c2cc(OC)c(OC)c(OC)c2)CCc2cnoc2-3)cc1[N+](=O)[O-],-1.72% (active)
18,Nc1c(C(=O)Nc2ccccc2C(F)(F)F)sc2nc3c(cc12)CCC3,104%
19,Cc1cc(CO)c(O)c(CO)c1,106%
20,CC(=O)c1c([Si](C)(C)C)c2cc(C#N)ccn2c1C(=O)c1ccc(Br)cc1,79.9%
